Shown are actives, neighbours in structure and some others; about 27% of the full set was active somewhere.
CYP2C19 act – human CYP2C19 activators, primary screen, biochemical, luminescence | recombinant CYP2C19, luciferin-H EGE luminescence; stronger effect = higher value; 0 = fully inhibited enzyme, 1 = untreated enzyme | activation factor at 5 µM | 96,000 tested, under 10 active;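 active = activation factor of at least 2 at 5 µM in the primary screen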;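 note: 0 = wells with 2.5 mM tranylcypromine and 1 = vehicle-only wells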
CYP2C9 inh – blockers of cytochrome P450 2C9 activity – biochemical, luminescence, ADME assay, primary screen; inhibition, % at 5 µM; P11712; actives 20% (n = 96,000); CYP2C9 Supersomes, luciferin-H conversion;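 active = blocking of liver enzyme CYP2C9 beyond about 50% at 5 µM, limit read from the data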
sEH inhibitor – soluble epoxide hydrolase inhibitors, primary screen, biochemical, human sEH | recombinant human sEH enzymatic activity assay | inhibition, % at 2 µM | actives 0.34% (n = 91,000); in the data active = inhibition above about 80%
Target sequence (P34913 whole entry, looked up): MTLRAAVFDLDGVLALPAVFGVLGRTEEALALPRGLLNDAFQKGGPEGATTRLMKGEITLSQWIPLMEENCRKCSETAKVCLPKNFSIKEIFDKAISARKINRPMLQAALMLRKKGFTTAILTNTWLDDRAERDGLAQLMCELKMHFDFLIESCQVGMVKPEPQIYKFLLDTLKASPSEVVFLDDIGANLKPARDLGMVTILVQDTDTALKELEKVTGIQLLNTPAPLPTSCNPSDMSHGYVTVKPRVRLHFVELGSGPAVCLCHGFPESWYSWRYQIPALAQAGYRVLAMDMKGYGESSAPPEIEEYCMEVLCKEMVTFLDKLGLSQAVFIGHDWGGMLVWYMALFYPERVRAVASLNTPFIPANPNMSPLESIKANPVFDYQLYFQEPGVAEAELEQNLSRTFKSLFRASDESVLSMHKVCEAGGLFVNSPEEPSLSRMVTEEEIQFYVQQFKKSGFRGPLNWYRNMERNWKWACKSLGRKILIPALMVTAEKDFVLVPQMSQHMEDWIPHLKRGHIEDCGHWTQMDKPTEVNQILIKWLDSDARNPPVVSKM
CYP2C9 act – human CYP2C9 activators, primary screen, biochemical, luminescence | Cytochrome P450 2C9 (Homo sapiens), P11712 | recombinant CYP2C9, luciferin-H conversion; stronger effect = higher value; factor 1 = untreated enzyme, 0 = blocked | activation factor at 5 µM | actives 1.4% (n = 96,000) | AID 1024, 2008;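 active = activation factor of 2 or more for CYP2C9 at a 5 µM dose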;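 note: 0 = sulfaphenazole-blocked wells and 1 = vehicle-only wells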
CYP2C19 inh – blockers of cytochrome P450 2C19 activity – biochemical, luminescence, ADME assay, primary screen; P33261; CYP2C19 Supersomes, luciferin-H EGE luminescence, 30 min; inhibition, % at 5 µM; actives 21% (n = 96,000);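 active = CYP2C19 inhibition above a set limit at 5 µM in the primary screen, cut at about 50% in these data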;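 note: plate controls were negative control wells for no effect and 2.5 mM tranylcypromine positive control for full effect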
sEH act – soluble epoxide hydrolase activators, primary screen, biochemical, human sEH; AID 717, 2007; Bifunctional epoxide hydrolase 2 (Homo sapiens), P34913; activation, % at 2 µM; purified human sEH enzymatic activity, activator screen; actives 0.04% (n = 91,000); in the data active = activation above about 37%
The depositor's hits bear a star.

`CCOC(=O)N1CCC(NS(=O)(=O)c2cc(Br)cnc2N)CC1` gave CYP2C19 act 0.6, CYP2C9 inh 79*, CYP2C9 act 0.2 and CYP2C19 inh 36.
Cc1ccc2c(c1Br)/C(=N/N1C(=O)c3ccccc3C1=O)C(=O)N2 was read as CYP2C19 act 0.7, CYP2C9 inh 51*, sEH inhibitor -15, CYP2C9 act 0.5, CYP2C19 inh 30 and sEH act 16.
`O=S(=O)(/N=S1/CC=CCN1S(=O)(=O)c1ccccc1)c1ccccc1` (stereo not given) gave CYP2C19 act 1, CYP2C9 inh 55*, sEH inhibitor 3, CYP2C9 act 0.4, CYP2C19 inh 2 and sEH act -6.
`CCOC(=O)c1c(C)[nH]c(C(=O)OCc2c(C)noc2C)c1C` gave CYP2C19 act 0.5, CYP2C9 inh 80*, sEH inhibitor 0, CYP2C9 act 0.2, CYP2C19 inh 50* and sEH act 2.
`CCOC(=O)C(C)Oc1cccc2c(=O)n(CC(=O)N3CCCc4ccccc43)ccc12` (stereo not given) gave CYP2C19 act 1, CYP2C9 inh 13, CYP2C9 act 0.9 and CYP2C19 inh 3.
Screening COC1CCCCC1Nc1cccc(SC)c1 (stereo not given) returned CYP2C19 act 0.7, CYP2C9 inh 9, sEH inhibitor -1, CYP2C9 act 0.9, CYP2C19 inh 29 and sEH act 0.
Screening CCOc1ccc(S(=O)(=O)Nc2cc(Cl)ccc2O)cc1 returned CYP2C19 act 0, CYP2C9 inh 100*, sEH inhibitor -15, CYP2C9 act 0, CYP2C19 inh 100* and sEH act 18.
`CS(=O)(=O)N(CC(=O)Nc1cccc(Cl)c1Cl)c1ccccc1` gave CYP2C19 act 0.7, CYP2C9 inh 78*, sEH inhibitor -2, CYP2C9 act 0.2, CYP2C19 inh 30 and sEH act 4.
`Cc1c(NC(=O)C2CC(c3c(F)cccc3Cl)=NO2)c(=O)n(-c2ccccc2)n1C` (stereo not given) gave CYP2C19 act 1.1, CYP2C9 inh -10, sEH inhibitor -6, CYP2C9 act 1.1, CYP2C19 inh -5 and sEH act 10.
`CCn1c(=N)c(C(=O)NCc2cccnc2)cc2c(=O)n3cccc(C)c3nc21` gave CYP2C19 act 1.2, CYP2C9 inh -19, CYP2C9 act 1.2 and CYP2C19 inh -16.
CC1NC2(C(=O)N(Cc3ccccc3)c3ccccc32)C2C(=O)N(c3ccccc3)C(=O)C12 (stereo not given) was read as CYP2C19 act 0.8, CYP2C9 inh 0, sEH inhibitor -3, CYP2C9 act 1, CYP2C19 inh 16 and sEH act 2.
For CCN(CC)C1CCCCC1NS(=O)(=O)c1ccc(Cl)cc1 (stereo not given) the results were CYP2C19 act 0.9, CYP2C9 inh 5, sEH inhibitor 8, CYP2C9 act 1, CYP2C19 inh 6 and sEH act -9.
`CCN(CC(F)(F)C(F)F)S(=O)(=O)c1ccc(NC(=O)OC)cc1` gave CYP2C19 act 0.8, CYP2C9 inh 41, sEH inhibitor 17, CYP2C9 act 0.6, CYP2C19 inh 22 and sEH act -17.
Screening CC(C)=CCC(C)(C)C1OCCN1C(=O)Nc1ccccc1 (stereo not given) returned CYP2C19 act 0, CYP2C9 inh 80*, sEH inhibitor 2, CYP2C9 act 0.2, CYP2C19 inh 100* and sEH act -3.
CCn1c(SCC(=O)Nc2cc(OC)c(OC)c(OC)c2)nnc1-c1cccs1 was read as CYP2C19 act 0.8, CYP2C9 inh 52*, sEH inhibitor 13, CYP2C9 act 0.5, CYP2C19 inh 19 and sEH act -10.
`Clc1ccc(NC2=NCCCCC2)cc1` gave CYP2C19 act 0.9, CYP2C9 inh -14, sEH inhibitor 6, CYP2C9 act 1.1, CYP2C19 inh 8 and sEH act -4.
Screening COc1ccc(NC(=O)CSc2nnc(CCC(=O)Nc3ccc(C)c(Cl)c3)n2C)cc1 returned CYP2C19 act 0.9, CYP2C9 inh 66*, sEH inhibitor 3, CYP2C9 act 0.3, CYP2C19 inh 12 and sEH act -3.
For CC(=O)C1=C(C)NC(SCC(=O)c2ccccc2)=C(C#N)C1c1ccco1 (stereo not given) the results were CYP2C19 act 0, CYP2C9 inh 93*, sEH inhibitor 2, CYP2C9 act 0.1, CYP2C19 inh 99* and sEH act 2.
`Cc1cccc(-n2nc3c(c2NC(=O)c2ccc(S(=O)(=O)N4CCOCC4)cc2)CSC3)c1C` gave CYP2C19 act 0.9, CYP2C9 inh 17, sEH inhibitor 10, CYP2C9 act 0.8, CYP2C19 inh 7 and sEH act -9.
For O=C(Oc1ccccc1Cl)c1ccc(-n2cncn2)nc1 the results were CYP2C19 act 0.1, CYP2C9 inh 78*, sEH inhibitor -1, CYP2C9 act 0.2, CYP2C19 inh 93* and sEH act -2.
For Cc1nc2ccccc2n1CC(=O)OCC(=O)NCCc1ccccc1 the results were CYP2C19 act 1.2, CYP2C9 inh -15, sEH inhibitor 4, CYP2C9 act 1.2, CYP2C19 inh -17 and sEH act -9.
Screening Cc1sc2ncnc(SCC(=O)N3CCCC3=O)c2c1C returned CYP2C19 act 0.4, CYP2C9 inh 63*, sEH inhibitor 4, CYP2C9 act 0.4, CYP2C19 inh 59* and sEH act -4.
`COc1ccc(NC(C#N)c2ccc(OC)cc2)cc1` (stereo not given) gave CYP2C19 act 0.9, CYP2C9 inh 12, sEH inhibitor -5, CYP2C9 act 0.9, CYP2C19 inh 13 and sEH act 7.
COC(=O)C1=C(N)Oc2cc(C)n(CCc3ccccc3)c(=O)c2C1c1cccnc1 (stereo not given) was read as CYP2C19 act 0.1, CYP2C9 inh 85*, CYP2C9 act 0.1 and CYP2C19 inh 92*.
`COC(=O)C(NC(=O)c1ccc(C)cc1)(Nc1cccc(C)n1)C(F)(F)F` (stereo not given) gave sEH inhibitor 8 and sEH act -7.
Screening c1ccc(Cc2nn3c(C4COc5ccccc5O4)nnc3s2)cc1 (stereo not given) returned CYP2C19 act 0.5, CYP2C9 inh 55*, sEH inhibitor 4, CYP2C9 act 0.5, CYP2C19 inh 54* and sEH act -5.
For Cc1cccc(N2CCN(C(=O)C(Cc3ccccc3)n3cccc3)CC2)c1C (stereo not given) the results were CYP2C19 act 0.7, CYP2C9 inh -14, sEH inhibitor 2, CYP2C9 act 1.1, CYP2C19 inh 28 and sEH act 0.

High-throughput results: PubChem, several laboratories
